Assay results from ChEMBL document CHEMBL4513156, “CO-ADD screening of NCPRI (Romania) compounds”.
Measured potencies and affinities stand elsewhere.

Experiments:
[1] = test system: Staphylococcus aureus; settings: Concentration 32 ug.mL-1; ASSAY_TEST Inhibition of Bacterial Growth; detection method Absorption (OD600); MEDIA CAMHB; plate type 384well; NBS; CORNING #3640; time 18 hr
[2] = test system: Escherichia coli; settings: Concentration 32 ug.mL-1; ASSAY_TEST Inhibition of Bacterial Growth; detection method Absorption (OD600); MEDIA CAMHB; plate type 384well; NBS; CORNING #3640; time 18 hr

| Compound | Inhibition [1] [%] | Inhibition [2] [%] |
| --- | --- | --- |
| O=C(N/N=C1/C[C@@H]2[C@@H](C(=O)O)[C@H]1C[C@H]2Cl)c1ccncc1 | 32.79 | 18 |
| O=C(N/N=C/C[C@@H]1[C@@H](/C=N/NC(=O)c2ccncc2)[C@H](O)C[C@@H]1O)c1ccncc1 | 16.7 | 6.29 |
| COC(=O)CCCCCC[C@@H]1[C@@H](/C=N/NC(=O)c2ccncc2)[C@H](O)C[C@@H]1O | 12.62 | 6.85 |
| O=C(NN=CC[C@@H]1[C@@H](/C=C/[C@@H](O)CCc2ccccc2)[C@H](OC(=O)c2ccccc2)C[C@@H]1O)c1ccncc1 | 18.76 | 8.83 |
| O=C(N/N=C/[C@@H]1C[C@H](CO)[C@@H]2CCC[C@@H]21)c1ccncc1 | 23.56 | 14.61 |
| O=C(NN=CC[C@@H]1[C@@H](COC2CCCCO2)[C@H](OC2CCCCO2)C[C@@H]1O)c1ccncc1 (stereo not given in full) | 12.15 | 6.4 |
| O=C(NNC(=O)c1cccc([N+](=O)[O-])c1C(=O)O)c1ccncc1 | 23.26 | 20.08 |
| O=C(N/N=C/C[C@@H]1[C@@H](CO)[C@H](O)C[C@@H]1O)c1ccncc1 | 22.27 | 13.16 |
| O=C(N/N=C1/C[C@@H]2[C@H](COC(c3ccccc3)(c3ccccc3)c3ccccc3)C[C@H](COC(c3ccccc3)(c3ccccc3)c3ccccc3)[C@@H]2C1)c1ccncc1 | -0.42 | 11.41 |
| O=C1C[C@@H]2[C@@H](C=NNC(=O)c3ccncc3)[C@@H](C[C@H]2Cl)O1 | 33.55 | 18.72 |
